# Test results: PubChem BioAssay
# Activity calls are given as the source filed them. No stated cut-off is given here; in the data, active means inhibition above about 80%; inactive means the rest.
# Assay: growth inhibition of CRL1545 osteosarcoma cells, cell-based, cisplatin and BGB IC20 combos (AID 1671464);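 further: cells exposed to compound for 96 hours before readout; 0% = vehicle DMSO and 100% = high DMSO killing control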
# Settings: at 0.5 µM, stronger effect = higher value
row,Structure (SMILES),inhibition
1,O=c1[nH]cnc2c1ncn2C1CCC(CO)O1 (configuration not stated),-13.6% (inactive)
2,Cc1cn(C2C=CC(CO)O2)c(=O)[nH]c1=O (configuration not stated),-40.6% (inactive)
3,Nc1ccn(C2CCC(CO)O2)c(=O)n1 (configuration not stated),-50% (inactive)

# Same assay, conditions: measured here: with BGB IC20 combination, at 0.5 µM, stronger effect = higher value
row,Structure (SMILES),inhibition
1,O=c1[nH]cnc2c1ncn2C1CCC(CO)O1 (configuration not stated),0.279%
2,Cc1cn(C2C=CC(CO)O2)c(=O)[nH]c1=O (configuration not stated),-40.6%
3,Nc1ccn(C2CCC(CO)O2)c(=O)n1 (configuration not stated),-14.8%

# Same assay, conditions: measured here: with cisplatin IC20 combination, at 0.5 µM, stronger effect = higher value
row,Structure (SMILES),inhibition
1,O=c1[nH]cnc2c1ncn2C1CCC(CO)O1 (configuration not stated),-23.2%
2,Cc1cn(C2C=CC(CO)O2)c(=O)[nH]c1=O (configuration not stated),-43.7%
3,Nc1ccn(C2CCC(CO)O2)c(=O)n1 (configuration not stated),-67.7%

# Same assay, conditions: single agent, at 0.05 µM, stronger effect = higher value
row,Structure (SMILES),inhibition
1,O=c1[nH]cnc2c1ncn2C1CCC(CO)O1 (configuration not stated),-52.8%
2,Cc1cn(C2C=CC(CO)O2)c(=O)[nH]c1=O (configuration not stated),-24.2%
3,Nc1ccn(C2CCC(CO)O2)c(=O)n1 (configuration not stated),32.2%
